This is part of a sample that, as a whole, favours compounds with a hit. Of some 83,000 tested, about 20% had one in any assay.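 Each cell line was grown in a 96-well plate and treated with one concentration of compound for 48 hours. Values below 10 were considered active.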 Activity calls are given as the source filed them.
Tests used:
Experiment in all cases: NCI-60 one-dose screen, 48 h (100 = growth as untreated, 0 = no growth, -100 = all killed)
Conditions in all cases: 10 µM unless noted
[1] = test system: T-47D breast
[2] = test system: BT-549 breast
[3] = test system: MDA-MB-435 melanoma
[4] = test system: SW-620 colon
[5] = test system: MCF7 breast
[6] = test system: HCT-116 colon
[7] = test system: HCC-2998 colon
[8] = test system: KM12 colon

Measured: growth

Cc1c(O)c(=O)n(-c2ccccc2)n1C
inactive: [1] 99.5% | [2] 109% | [3] 109% | [4] 114% | [5] 101% | [6] 109% | [7] 97.3% | [8] 105%

COc1ccc(-c2nc3ccc(Cc4ccc5nc(-c6ccc(OC)cc6)[nH]c5c4)cc3[nH]2)cc1
inactive: [1] 20.8% | [2] 84.5% | [3] 35.3% | [4] 31.2% | [6] 39.4% | [7] 35.8% | [8] 49.1%
active: [5] -13.5%

O=C(NO)c1ccc(NCc2csc3ccccc23)cc1
inactive: [1] 41.5% | [2] 77.6% | [3] 82.4% | [4] 61.5% | [5] 83% | [6] 34.4% | [7] 73.5% | [8] 66.9%

CNCc1ccccc1CN(CC(=O)Nc1ccc2c(c1)CC1(C2)C(=O)Nc2ncccc21)C(=O)C(C)(C)C (stereo unspecified)
inactive: [1] 94.1% | [2] 96.3% | [3] 95.7% | [4] 97.4% | [5] 102% | [6] 105% | [7] 113% | [8] 107%

CCN(C)CCCOc1ccc(/C(=C(\C)Cc2cccc(OC)c2)c2ccc(OC(C)=O)cc2)cc1
inactive: [1] 75.6% | [2] 92.3% | [3] 97.1% | [4] 106% | [5] 51.4% | [6] 99.7% | [7] 101% | [8] 106%

NC(N)=N/N=C\c1ccc(OCc2ccccc2)cc1
inactive: [1] 35.7% | [2] 89.3% | [4] 73.9% | [5] 17.3% | [6] 61% | [7] 82.3% | [8] 58.8%
active: [3] 9.55%

O=Cc1ccc2nc(C(Cl)(Cl)Cl)ccc2c1
inactive: [1] 97.6% | [2] 95.9% | [3] 99.6% | [4] 98.3% | [5] 82.5% | [6] 96.7% | [7] 109% | [8] 100%

c1ccc(-c2[nH]c3ccccc3c2-c2ccccc2)cc1
inactive: [1] 66.1% | [2] 110% | [3] 84.6% | [4] 88.3% | [5] 94.9% | [6] 81.2% | [7] 114% | [8] 92.4%

O=C(Oc1c(Cl)c(Cl)c(Cl)c(Cl)c1Cl)C1CCCN1C(=O)OCc1ccccc1 (stereo unspecified)
inactive: [2] 54.9% | [3] 84.2% | [4] 22.2% | [5] 29.6% | [6] 15.9% | [7] 49.1% | [8] 23.6%
active: [1] 2.01%

CCCCn1c(C)nc2cc(Nc3nc(Cl)nc4nc[nH]c34)ccc21
inactive: [1] 39.3% | [2] 72.3% | [3] 90.1% | [4] 90.4% | [5] 75.4% | [6] 83.6% | [7] 102% | [8] 97.3%

NC(N)=N/N=C/c1ccccc1
inactive: [1] 94% | [2] 102% | [3] 93.6% | [4] 104% | [5] 93% | [6] 92.8% | [7] 98.1% | [8] 103%

COc1cc(/C=C/C(=O)c2ccc(NC(=O)CSc3nnc(-c4ccc(Cl)cc4)n3-c3ccccc3)cc2)cc(OC)c1OC
active: [6] 7.2%
inactive: [1] 47.5% | [2] 59.6% | [3] 64.4% | [4] 68.2% | [5] 20.8% | [7] 76.2% | [8] 67.9%

CCCCn1c(C)nc2ccc(Nc3nc(Cl)nc4nc[nH]c34)cc21
inactive: [1] 33.9% | [2] 47.8% | [3] 77.2% | [4] 78.6% | [5] 76.5% | [6] 67.7% | [7] 94% | [8] 77.5%

COc1cccc(CC(C)=C(c2ccc(OCCCN(C)C)cc2)c2ccc(OCCCN(C)C)cc2)c1
active: [1] -68.2% | [3] -91.7% | [4] -80.1% | [5] -73.6% | [6] -75.6% | [7] -71% | [8] -83%
inactive: [2] 55.3%

CCCCN(CCCC)CCC(O)c1cc2ccc(C(F)(F)F)cc2c2cc(C(F)(F)F)ccc12 (stereo unspecified)
inactive: [1] 52.1% | [2] 91.3% | [3] 54.2% | [4] 40.4% | [6] 30.5% | [8] 12.9%
active: [5] 6.74% | [7] -34.8%

COc1ccc(NC(=O)/C=C/c2ccc(NC(=O)N3CCCC3)cc2)cn1
inactive: [1] 99.9% | [2] 97.4% | [3] 103% | [4] 106% | [5] 91.7% | [6] 103% | [7] 111% | [8] 103%

COc1cc2cc(C(=O)Nc3ccccc3)c(N)nc2cc1OC
active: [1] -28% | [3] -84.2% | [4] -68% | [5] -88.4% | [6] -80.2% | [7] -83.4% | [8] -52%
inactive: [2] 69.9%

NC(=O)c1noc(C(=O)c2ccccc2)c1N
inactive: [1] 100% | [2] 98.2% | [3] 95.6% | [4] 101% | [5] 97.3% | [6] 85.4% | [7] 119% | [8] 98.7%

Cc1cc(C)cc(NC(=O)Cn2nncc2CN2C(=O)CSC2=O)c1
inactive: [1] 99.9% | [2] 101% | [3] 103% | [4] 99.7% | [5] 93.4% | [6] 107% | [7] 108% | [8] 110%

Cc1cc(C)c2c(n1)sc1c(Nc3ccc(Cl)cc3Cl)ncnc12
inactive: [1] 36.8% | [2] 44% | [3] 36% | [4] 44.6% | [5] 19.8% | [6] 24.9% | [7] 58.6% | [8] 49.8%

Cc1ccc(NC(=O)c2nc(S(C)(=O)=O)oc2-c2ccc(F)cc2)cc1Nc1ccc2ncn(C)c(=O)c2c1
active: [1] -9.98% | [4] -6.67% | [6] -10.8%
inactive: [2] 66.3% | [3] 69.4% | [5] 52.5% | [7] 99.7% | [8] 59.2%

CCCCNCC(O)c1cc2c(Cl)cc(Cl)cc2c2cc(C(F)(F)F)ccc12 (stereo unspecified)
active: [1] -74.6% | [3] -52.7% | [4] -68.2% | [5] -83.5% | [6] -91.7% | [7] -72% | [8] -89.4%
inactive: [2] 11.9%

O=C(/C=C/c1cccc([N+](=O)[O-])c1)c1ccc(Nc2nc(N3CCCCC3)nc(N3CCCCC3)n2)cc1
active: [3] -11.7% | [6] -34.5%
inactive: [1] 78.6% | [2] 91.8% | [4] 94.2% | [5] 19.4% | [7] 81.8% | [8] 85.5%

COc1ccc(C2CC(c3cccc(Nc4ccnc5cc(Cl)ccc45)c3)=NN2c2ccccc2)cc1 (stereo unspecified)
inactive: [1] 50.8% | [2] 63% | [4] 36.8% | [5] 47.6% | [6] 65.5% | [7] 54.1% | [8] 27.1%
active: [3] -9.41%

Brc1ccccc1Cn1c(-c2cncs2)nc2ccccc21
inactive: [1] 72.2% | [2] 85.4% | [3] 110% | [4] 88.4% | [5] 98.9% | [6] 73.3% | [7] 92% | [8] 76.7%

Nc1ccc(C(OC(=O)c2cc3ccccc3c(Cc3c(O)c(C(=O)OC(c4ccc(N)cc4)(c4ccc(N)cc4)c4ccc(N)cc4)cc4ccccc34)c2O)(c2ccc(N)cc2)c2ccc(N)cc2)cc1
inactive: [1] 17.2% | [4] 15.9%
active: [2] -4.24% | [3] 6.93% | [5] 9.51% | [6] 8.88% | [7] 9.42% | [8] 5.29%

CCN1CCN(Cc2ccc(NC(=O)c3nc4ccc5[nH]ncc5c4c4c3CCCC4)cc2C(F)(F)F)CC1
inactive: [2] 79.6%
active: [1] -69.3% | [3] -87.9% | [4] -58.3% | [5] -71.4% | [6] -77.9% | [7] -58.1% | [8] 4.08%
